Inconclusive results are not listed. Activity calls are given as the source filed them. Calls come from the whole dose curve; as a rule, active = well fitted inhibition curve with a large enough effect; inconclusive = small, poorly fitted or top-dose-only effect; inactive = flat fitted curve, though single readings scatter.
Biological target: Calcium and integrin-binding protein 1 (Homo sapiens) (UniProt Q99828)
Experiment: Primary qHTS for Identification of Calcium Integrin Binding Protein 1 (CIB1) Competitor (AID 1508620);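 note: GST tagged CIB1 binding a fluorescein labelled alphaIIb integrin peptide tracer; top concentration of the series differs between compounds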
Conditions: CIB1-GST / FITC-alphaIIb peptide fluorescence polarization; series mostly up to 57.7 µM
Source text: Assay Provider: Ulhas P. Naik, PhD Sidney Kimmel Medical College Thomas Jefferson University, Philadelphia, PA Primary function of platelets is to maintain hemostasis. At the site of vascular injury, platelets adhere to adhesive proteins such as collagen and von Willebrand factor. Adherent platelets are activated and generate soluble platelet agonists such as thrombin, ADP and thromboxane A2. Following exposure of circulating platelets to these agonists, results in platelet shape change, granule secretion and activation of platelet integrin alphaIIb-beta3. Ligand binding to activated integrin alphaIIb-beta3 triggers outside-in signaling, leading to platelet aggregation, stabilization of platelet plug, and clot retraction. Upon atherosclerotic plaque rupture also causes platelet plug formation, which underlies a number of cardiovascular diseases such as myocardial infraction and stroke. A number of anti-platelet drugs such as aspirin, clopidogrel, prasugrel, vorapaxar, and eptifibatide are currently available to prevent the thrombotic complications. However, these anti-platelet agents have several limitations including inherent variability in individual responses, developing resistance, and serious bleeding side effects. For these reasons they are not suitable for long-term protection. Based on the experiences with current anti-platelet drugs, it appears that the most useful therapeutic approach is to intersect the secondary responses such as integrin outside-in signaling or recruitment of platelets by TxA2 and secreted ADP. Compounds, which can largely preserve the primary hemostatic function of platelets but inhibit secondary response will be most desired therapeutic agents for treatment of cardiovascular disease. CIB1 is a calcium integrin binding protein, which specifically interact with the alphaIIb subunit of integrin alphaIIb-beta3. Binding of CIB1 to alphaIIb regulates the outside-in signaling in platelets, which is needed for thrombus stabilization and thrombus growth. […] Therefore, we propose that discovery of a small molecule that can prevent the association of CIB1 and alphaIIb-beta3 will be a potential anti-platelet agent that can block the thrombus formation without undue effect on hemostasis. Reference: [1] Naik MU, Nigam A, Manrai P, et al. CIB1 deficiency results in impaired thrombosis: the potential role of CIB1 in outside-in signaling through integrin alpha IIb beta 3. J Thromb Haemost.
PROTOCOL TABLES SEQUENCE No. (1, 2, 3, etc.); […] (e.g., Cells, Incubation, Reagent, etc.); VALUE and DESCRIPTION. 1; Reagent; 3 uL; Protein or buffer (4/3x) 2; Compound; 46 nL; Control inhibitor / compound library 3; Time; 15 min; Room temperature incubation 4; Reagent; 1 uL; Fluorescent labeled peptide (4x) 5; Time; 1000 rpm; Centrifuge 6; Time; 15 min; Room temperature incubation 7; Detection; Ex 480/ Em 540; ViewLux Fluorescence Read NOTES (numbers refer to sequence above) 1; Protein Mixture: C1B1-GST (final concentrations of 1 uM). […] 3; Room temperature incubation. 4; Fluorescent Labeled Peptide: FITC-aIIb (final concentration of 100 nM). Sequence of alphaIIb peptide: Acetyl-[…]-FITC (purity is 95.83%). 5; Centrifuge 1000 rpm (164 g) for 15 seconds. 6; Room temperature incubation. 7; ViewLux Fluorescent Polization Read: excitation = 480(20) / emission = 540(25) S and P; FITC Dichroic mirror.

Chain of Calcium and integrin-binding protein 1 (Homo sapiens) (Q99828 whole entry, looked up): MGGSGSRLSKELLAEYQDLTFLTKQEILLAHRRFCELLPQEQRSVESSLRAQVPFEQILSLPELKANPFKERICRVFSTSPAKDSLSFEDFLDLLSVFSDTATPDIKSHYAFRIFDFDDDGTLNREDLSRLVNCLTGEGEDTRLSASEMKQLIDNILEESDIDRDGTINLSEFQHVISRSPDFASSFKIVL

Row | Structure (SMILES) | outcome
1 | COc1cc(OC2CCN(C)CC2)ccc1Nc1ncc2c(n1)n(C1CCCC1)c(=O)n2C | inactive
2 | O=C(Nc1nc2cccc(-c3ccc(CN4CCS(=O)(=O)CC4)cc3)n2n1)C1CC1 | inactive
3 | O=C(C=Cc1cccc(S(=O)(=O)Nc2ccccc2)c1)NO | inactive
4 | CC(C)CC(=O)Nc1n[nH]c2c1CN(C(=O)C1CCN(C)CC1)C2(C)C | inactive
5 | Nc1ccn([C@@H]2CS[C@H](CO)O2)c(=O)n1 | inactive
6 | C=CC(=O)Nc1cc2c(Nc3ccc(F)c(Cl)c3)ncnc2cc1C#CC(C)(C)N1CCN(C)CC1 | inactive
7 | Nc1ccc(S(=O)(=O)Nc2ncccn2)cc1 | inactive
8 | Cc1c(NC(=O)OC[C@@H]2COCCN2)cn2ncnc(Nc3ccc4c(cnn4Cc4cccc(F)c4)c3)c12 | inactive
9 | CN1CCN(Cc2ccc(NC(=O)Nc3ccc(Oc4cc(NC(=O)C5CC5)ncn4)cc3)cc2C(F)(F)F)CC1 | inactive
10 | Cc1cnc(Nc2ccc(F)cc2Cl)nc1-c1c[nH]c(C(=O)N[C@H](CO)c2cccc(Cl)c2)c1 | inactive
11 | CC(C)(C)OC(=O)Nc1ccc(-c2cc(C(=O)NCCCCCCC(=O)NO)no2)cc1 | inactive
12 | Cc1cc(N2CCOCC2)cc2[nH]c(-c3c(NC[C@@H](O)c4cccc(Cl)c4)cc[nH]c3=O)nc12 | inactive
13 | COc1ccc(-n2nc(C(N)=O)c3c2C(=O)N(c2ccc(N4CCCCC4=O)cc2)CC3)cc1 | inactive
14 | c1cc(-c2cnn3cc(-c4ccc(OCCN5CCCCC5)cc4)cnc23)ccn1 | inactive
15 | Cc1cc(C(=O)N2CCN(c3cccc(Cl)c3)CC2)n(-c2ccccc2)n1 | inactive
16 | Nc1ccccc1NC(=O)c1ccc(CNC(=O)OCc2cccnc2)cc1 | inactive
17 | CN1CCN(c2cc(C(=O)Nc3ccc4c(c3)-c3c(c(C(N)=O)nn3-c3ccc(F)cc3)CC4)c(Cl)cn2)CC1 | inactive
18 | Cc1cn2cc(C(=O)N(C)CCO)cc(N[C@@H]3CCOc4cccc(C)c43)c2n1 | inactive
19 | COC(=O)c1ccc2c(C(=Nc3ccc(N(C)C(=O)CN4CCN(C)CC4)cc3)c3ccccc3)c(O)[nH]c2c1 | inactive
20 | Nc1cc(C(F)(F)F)c(-c2cc(N3CCOCC3)nc(N3CCOCC3)n2)cn1 | inactive

Row | Structure (SMILES) | outcome
21 | O=C(O)c1ccc2c(c1)nc(Nc1cccc(Cl)c1)c1ccncc12 | inactive
22 | COc1cccc2nc(-c3cccs3)nc(NN3C(=O)C=C(C)C3=O)c12 | inactive
23 | Cc1cc(Nc2ncnc3ccc(-c4ccc(CNCCS(C)(=O)=O)o4)cc23)ccc1Oc1ccn2ncnc2c1 | inactive
24 | Cc1ccc(C(=O)Nc2cccc(C(F)(F)F)c2)cc1-c1ccc2nc(NCCN3CCOCC3)ncc2c1 | inactive
25 | Cc1ccc(C(=O)Nc2ccc(CN3CCN(C)CC3)c(C(F)(F)F)c2)cc1C#Cc1cnc2cccnn12 | inactive
26 | CC[C@H]1CN2CCc3cc(OC)c(OC)cc3[C@H]2C[C@@H]1C[C@@H]1NCCc2cc(OC)c(OC)cc21 | inactive
27 | COc1ccc(CC2SC(=O)NC2=O)cc1C(=O)NCc1ccc(C(F)(F)F)cc1 (stereo not given) | inactive
28 | O=C(O)C1(Cc2cccc(Nc3nccs3)n2)CCC(Oc2cccc(Cl)c2F)CC1 (stereo not given) | inactive
29 | CCN(CC)CCNC(=O)c1ccc2nc(-c3ccccc3)c(-c3ccc(CN4CCC(n5c(=O)[nH]c6ccccc65)CC4)cc3)nc2c1 | inactive
30 | Cc1cc(Nc2cc(N3CCN(C)CC3)nc(C=Cc3ccccc3)n2)n[nH]1 | inactive
31 | C[C@@H](Oc1cc(-c2cnn(C3CCNCC3)c2)cnc1N)c1c(Cl)ccc(F)c1Cl | inactive
32 | CC(C)(C)c1cc(NC(=O)Nc2ccc(-c3cn4c(n3)sc3cc(OCCN5CCOCC5)ccc34)cc2)no1 | inactive
33 | CC(C)c1cc(-c2n[nH]c(=O)n2-c2ccc3c(ccn3C)c2)c(O)cc1O | inactive
34 | CCCn1c(=O)c2[nH]c(-c3cnn(Cc4cccc(C(F)(F)F)c4)c3)nc2n(CC)c1=O | inactive
35 | COc1cc(C(=O)N2CCC(N3CCN(C)CC3)CC2)ccc1Nc1ncc2c(n1)N(C)c1ccccc1C(=O)N2C | inactive
36 | C#Cc1cccc(Nc2ncnc3cc(OC)c(OCCCCCCC(=O)NO)cc23)c1 | inactive
37 | Cc1c(Cn2c(C)nc3c(C(=O)O)cc(N4CCOCC4)cc32)cccc1C(F)(F)F | inactive
38 | CN(C)c1nc(Cc2ccc(NC(=O)c3ccc4ccccc4c3)cc2)nc(Cl)c1CC(=O)O | inactive
39 | Cn1cncc1[C@@](N)(c1ccc(Cl)cc1)c1ccc2c(c1)c(-c1cccc(Cl)c1)cc(=O)n2C | inactive
40 | COC(=O)C[C@](O)(CCCC(C)(C)O)C(=O)O[C@@H]1C(OC)=C[C@]23CCCN2CCc2cc4c(cc2[C@H]13)OCO4 | inactive

From PubChem BioAssay (NCATS)
